Counter-ions that a name gives are not always drawn.
What was measured:
[1] = system: HCC1937; assay: relative cell viability, compound alone, vs DMSO (fraction of DMSO control); higher = less growth inhibition; conditions: 72 h
[2] = system: MDA-MB-231; assay: as above; conditions: 72 h
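Further: viability read out with the CCK-8 kit in 96-well plates, screening a set of 303 compounds acting on lipid metabolism targets.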

SMILES	relative cell viability [1]	relative cell viability [2]
O=c1ccc2cc(O)c(O)cc2o1 [Esculetin]	0.673	0.672
Cc1c2c(=O)n(-c3ccccc3Cl)[nH]c2cc(=O)n1Cc1ccccn1	0.973	1.07
CC(C)CCC[C@@H](C)[C@H]1CC[C@H]2[C@@H]3CC=C4C[C@@H](O)CC[C@]4(C)[C@H]3CC[C@]12C [Cholesterol]	0.91	1.01
CCN(CC)C(=O)N1CCN(C)CC1 [Diethylcarbamazine citrate]	0.699	0.856
CN(C)c1cccc(-c2c3c(=O)n(-c4ccccc4Cl)[nH]c3cc(=O)n2C)c1	0.903	0.974
CCCCCCCCCCCC1=C(O)C(=O)C=C(O)C1=O [Embelin]	1.08	0.983
CCCCCCCCCCCCCCOc1ccc(C(=O)OCC(=O)N(C)CC(=O)OCC)o1 [Olumacostat Glasaretil]	0.812	0.863
CCCC[S+]([O-])c1sc2nc(-c3cccs3)cc(-c3ccccc3)c2c1N (stereo not given)	0.85	0.806
COc1cccc(CNc2ccc(S(=O)(=O)Nc3nc4ccccc4s3)cc2)c1O	1.01	0.975
CC(C)[C@H](N=C(NS(=O)(=O)c1ccc(Cl)cc1)N1C[C@H](c2ccccc2)C(c2ccc(Cl)cc2)=N1)C(N)=O	0.87	0.893
COP(=O)(OC)OC(c1ccc(Cl)cc1)P(=O)(OC)OC (stereo not given) [Mifobate]	1.18	1.2
O=P(O)(O)OC(CO)CO [β-Glycerol phosphate disodium salt pentahydrate]	0.636	0.874
Cc1ccc(C)c(OCCCC(C)(C)C(=O)O)c1 [Gemfibrozil]	0.736	0.783
O=c1oc2ccccc2cc1O [3-Hydroxycoumarin]	1.02	1.05
CC(C)(Oc1ccc(C(=O)c2ccc(Cl)cc2)cc1)C(=O)O [Choline Fenofibrate]	0.928	1.07
CC(C)n1c(/C=C/C(O)CC(O)CC(=O)O)c(-c2ccc(F)cc2)c2ccccc21 (stereo not given) [Fluvastatin sodium salt]	0.924	0.863
CCC1C(O)C2C3CCC(C(C)CCO)C3(C)CCC2C2(C)CCC(O)CC12 (stereo not given)	0.848	0.916
COC(=O)CN(c1ccc(CN(c2ccc(OCc3ccc(C)cc3)c(C(=O)OC)c2)S(=O)(=O)Cc2ccccc2)cc1)S(C)(=O)=O	0.894	0.921
Nc1ncnc2c1ncn2C1OC(COP(=O)(O)O)C(O)C1O (stereo not given) [Adenosine 5'-monophosphate monohydrate]	1.09	1.03
Cc1c(C)c2c(c(C)c1O)CCC(C)(COc1ccc(CC3SC(=O)NC3=O)cc1)O2 (stereo not given) [Troglitazone]	0.718	0.984
CC1(C)CC[C@]2(C(=O)O[C@@H]3O[C@H](CO)[C@@H](O)[C@H](O)[C@H]3O)CC[C@]3(C)C(=CC[C@@H]4[C@@]5(C)CC[C@H](O[C@@H]6O[C@H](C(=O)O)[C@@H](O)[C@H](O)[C@H]6O)C(C)(C)[C@@H]5CC[C@]43C)[C@@H]2C1 [Chikusetsusaponin IVa]	1.02	0.966
Fc1ccc(-c2c3cccc(C(F)(F)F)c3nn2Cc2ccc(F)cc2Cl)cc1	1.11	0.816
CC(C)(Oc1ccc(C(=O)c2ccc(Cl)cc2)cc1)C(=O)O [Fenofibric acid]	0.686	0.842
CC(C)(O)[C@@H]1Cc2cc3ccc(=O)oc3cc2O1 [marmesin]	0.74	0.866
CCOC(=O)c1c(NC(=O)CN2CCN(C(=O)c3ccco3)CC2)sc2c1CCC2	0.857	0.967
CC[C@H](C)C(=O)O[C@H]1CCC=C2C=C[C@H](C)[C@H](CC[C@@H]3C[C@@H](O)CC(=O)O3)[C@H]21 [Mevastatin]	0.819	0.548
Nc1cccc(S(=O)(=O)N2CCCN(S(=O)(=O)c3ccc4c(c3)OCCO4)CC2)c1	0.881	1.01
C=C(C)[C@@H]1CC[C@]2(C)CC[C@]3(C)[C@H](CC[C@@H]4[C@@]5(C)CCC(=O)C(C)(C)[C@@H]5CC[C@]43C)[C@@H]12	1.04	1.08
CC(C)=CCC[C@](C)(O)[C@H]1CC[C@]2(C)[C@@H]1[C@H](O)C[C@@H]1[C@@]3(C)CC[C@H](O)C(C)(C)[C@@H]3[C@@H](O)C[C@]12C [(20S)-Protopanaxatriol]	1.24	1
CCCCCCCCCCOc1ccc(C(=O)Nc2cc(C(=O)NCCCC)ccc2SC)cc1	1.02	1.06

Source: the supplement of paper PMC9492666
